In PubChem BioAssay AID602229 (The Scripps Research Institute Molecular Screening Center, 2012) one finds inhibition of corepressor binding data, which are given here for 53 molecules.

The whole screen tested about 360,000 compounds, of which about 1,300 (0.36%) were called active. The sample holds actives, similar compounds and a random draw of the others, so the mix is not that of the screen. Values without a mark were called inactive.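 How the source made its calls: active means inhibition above the mean of all tested compounds plus 3 SD (cut at about 70% in these data); inactive means the rest.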

The target in this test is Photoreceptor-specific nuclear receptor (Homo sapiens) (UniProt Q9Y5X4). Kind of test: NR2E3 agonists in two-hybrid cells, primary screen, cell-based, luminescence, CHO-S, Gal4-NCOR/VP16-NR2E3 (AID 602229).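 Further: 0% = DMSO with NR2E3 transfected cells and 100% = cells lacking NR2E3 construct; higher means lower luciferase signal from less NR2E3 corepressor binding.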 Particulars: luciferase, at 3.98 µM, hits give high values.
Chain of Photoreceptor-specific nuclear receptor (Homo sapiens) (Q9Y5X4 whole entry, looked up, the tested form may be a part): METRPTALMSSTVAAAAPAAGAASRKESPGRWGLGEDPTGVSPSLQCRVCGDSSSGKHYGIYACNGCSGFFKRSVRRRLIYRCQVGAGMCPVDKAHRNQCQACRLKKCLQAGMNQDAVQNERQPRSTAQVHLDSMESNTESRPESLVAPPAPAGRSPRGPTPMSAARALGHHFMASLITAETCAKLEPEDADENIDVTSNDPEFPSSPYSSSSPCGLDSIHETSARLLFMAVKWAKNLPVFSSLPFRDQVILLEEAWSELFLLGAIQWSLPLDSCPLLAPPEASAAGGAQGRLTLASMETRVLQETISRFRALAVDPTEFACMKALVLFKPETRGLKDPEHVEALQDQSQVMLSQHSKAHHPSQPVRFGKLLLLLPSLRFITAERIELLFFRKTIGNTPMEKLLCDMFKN
Turning to `CS(=O)(=O)c1ccc2nnn(OCC(=O)Nc3cccc(C#N)c3)c2c1`, the inhibition of corepressor binding was -3.52%.

In the case of `O=C1C=C(c2ccnc3cc(Cl)ccc23)C[C@@H](c2ccc3c(c2)OCO3)C1`, the inhibition of corepressor binding is 85.8% (active).

Consider `CCc1nc(N2CCN(C(C)=O)CC2)c2c3c(sc2n1)CCCC3`, for which the inhibition of corepressor binding is -27.3%. For the molecule `COc1ccc(CCNC(=O)COC(=O)Cc2cc(OC)c(OC)c(OC)c2)cc1`, the inhibition of corepressor binding was 0.01%.

Consider `Nc1[nH]c(C(=O)c2ccccc2)c(-c2ccncc2)c1C(=O)NCc1cccc2ccccc12`, for which the inhibition of corepressor binding was 3.22%. Take `CCCOc1ccc(Cc2c(Cl)nc(SC)nc2NC)cc1`: the inhibition of corepressor binding was 92.3% (active). `Cc1ccc(S(=O)(=O)NC(C)C(=O)NCc2ccc(Cl)cc2)cc1` (stereo not drawn): the inhibition of corepressor binding was -5.53%.

`N#Cc1ccc(COC(=O)Cn2nnc(-c3ccccc3)n2)cc1`: the inhibition of corepressor binding was 19.6%. For `O=C(Nc1cc(-c2ccccc2)nn1-c1ccccc1F)c1ccc([N+](=O)[O-])cc1`, the inhibition of corepressor binding is 7.55%. For the molecule `CN(C)C1CN(Cc2cn(Cc3ccccc3)nn2)S(=O)(=O)C1` (stereo not drawn), the inhibition of corepressor binding is -4.65%.

Consider `COc1ccc(C(=O)OCC(=O)Nc2cc(C)on2)cc1F`, for which the inhibition of corepressor binding was 20.3%. `COc1ccc(CNC(=O)COc2cccnc2[N+](=O)[O-])cc1`: the inhibition of corepressor binding is -7.82%. Turning to `COc1cccc(C(=O)Nc2c3c(nn2-c2cccc(C)c2C)CS(=O)(=O)C3)c1OC`, the inhibition of corepressor binding is -6.84%. Take `CNC(=O)C1CCN(S(=O)(=O)c2c(C)noc2/C=C/c2cccc(C)c2)CC1`: the inhibition of corepressor binding is -10.5%. The result for `OCCCNc1nccc(-c2cc(Nc3cccc(Cl)c3)ncn2)n1` reads 101% (active); that for `CCn1cc(C(=O)N[C@@H](C)C(=O)NCCO)c(=O)c2cc3c(cc21)OCO3`, -12.3%. For the molecule `CC(C)n1c(-c2ccncc2)n[nH]c1=S`, the inhibition of corepressor binding was -6.98%. Turning to `CCN(CC)S(=O)(=O)c1ccc(N(C)CCc2ccc(OC)c(OC)c2)nc1`, the inhibition of corepressor binding was 14.8%. The result for `COc1ccc(NC(=O)CC2SC(N3CCCCC3)=NC2=O)cc1OC` (stereo not drawn) reads 8.6%; that for `Cc1cc(C)nc(NC(=O)Nc2ccccc2C(F)(F)F)n1`, -48.1%; that for `COc1ccccc1CCCNC(=O)C1CCC(=O)N(CCN2CCOCC2)C1` (stereo not drawn), -8.73%. In the case of `COc1ccc(S(=O)(=O)N2CCN(c3ncnc4c(-c5ccccc5)nsc34)CC2)cc1`, the inhibition of corepressor binding was -27.3%. Consider `NC(=O)C1CCN(CC(O)CSc2ccc(F)cc2)CC1` (stereo not drawn), for which the inhibition of corepressor binding is -11.6%. The result for `CCN1/C(=C\c2ccc3ccccc3[n+]2CC)Sc2cc(C)ccc21` reads 89.4% (active); that for `Cc1ccsc1CNn1cnnc1SCc1ccccc1F`, 1.17%; that for `O=C(CN1CCN(S(=O)(=O)c2ccc(Br)cc2)CC1)Nc1ccccc1C(=O)c1ccccc1`, 3.01%. In the case of `Cc1ccc(S(=O)(=O)N2CCN(C(=O)COC(=O)CNC(=O)c3ccc(C(C)(C)C)cc3)CC2)c(C)c1`, the inhibition of corepressor binding is 1.29%. As for `COc1ccc(C(=O)NC2CC(C)(C)Cc3c2cnn3-c2ccccc2)c(OC)c1` (stereo not drawn), the inhibition of corepressor binding was -23.7%. The result for `CN(CCc1cnn(C)c1)Cc1cn(C)nc1-c1ccccc1F` reads -12.1%.

Regarding `COc1cccc(CNc2nc(NCc3ccccc3OC)nc3ccsc23)c1`, the inhibition of corepressor binding was 54.7%.

Turning to `COc1ccc(C(=O)NC2CC(C)(C)Cc3c2cnn3-c2ccccc2C)o1` (stereo not drawn), the inhibition of corepressor binding is -34.2%. Then `Cc1ccnc(NC(=O)Cn2ccc([N+](=O)[O-])n2)c1`, with -2.77%; and `COc1cccc(N2CCN(C(=O)C3CCCN(S(=O)(=O)c4cnc[nH]4)C3)CC2)c1` (stereo not drawn), with -11%.

With `COc1ccc(OC)c(Nc2nc3ccccc3n3cnnc23)c1`, the inhibition of corepressor binding is 19.4%. Turning to `O=C(CSc1ccccn1)N1CCN(S(=O)(=O)c2ccc(Cl)cc2)CC1`, the inhibition of corepressor binding was -21.8%. On to `Cc1sc2ncnc(SCC(=O)NC3CCS(=O)(=O)C3)c2c1C` (stereo not drawn), for which the inhibition of corepressor binding is 11.1%. As to `Cc1ccc(C(=O)OC2=CC(=O)CC(C)(C)C2)cc1`, the inhibition of corepressor binding was -13.1%. Regarding `C=CCn1c(SCC(=O)c2ccc(Br)cc2)nnc1C(C)NC(=O)Cc1ccc(OC)cc1` (stereo not drawn), the inhibition of corepressor binding is 22.7%.

Take `COc1ccc(CCNC(=O)CSCc2ccc(Br)cc2)cc1OC`: the inhibition of corepressor binding is -15%. Consider `COc1ccccc1Oc1ccc(S(=O)(=O)Nc2cccnc2)cc1`, for which the inhibition of corepressor binding is 96.3% (active). Consider `Cc1nc(CNS(=O)(=O)c2ccc(Oc3ccccc3)cc2)cs1`, for which the inhibition of corepressor binding was 92.4% (active).

Consider `Cc1ccc(F)cc1NC(=O)CSCc1c(C)noc1C`, for which the inhibition of corepressor binding was -16.1%.

With `COc1ccc(S(=O)(=O)n2nc(C)c(S(=O)(=O)N3CCOCC3)c2C)cc1`, the inhibition of corepressor binding was -29.6%. On to `CC(C)(C)Nc1nc(-c2ccccn2)nc2ccccc12`, for which the inhibition of corepressor binding was 98.8% (active). For the molecule `CCC(C)N1C(=O)S/C(=C/c2ccc(Sc3nc4ccccc4[nH]3)o2)C1=O` (stereo not drawn), the inhibition of corepressor binding is 78.5% (active). Then `COc1cc(CC(=O)Nc2nc(-c3ccc(F)c(F)c3)cs2)cc(OC)c1OC`, with 103% (active); and `O=C(CCc1nnc(CCCCc2ccccc2)o1)NC(c1cccnc1)C(F)(F)F` (stereo not drawn), with -10.3%; and `OC[C@@H]1CN(Cc2cccs2)C[C@H](n2cnc3c(NC4CCCC4)ncnc32)O1`, with -11.2%. As for `CC1CCCC(NC(=O)CN2CCN(Cc3ccc(Cl)cc3)C2=O)C1C` (stereo not drawn), the inhibition of corepressor binding is 2.85%.

With `CCOC(=O)N1CCN(C(=O)c2ccc(S(=O)(=O)Nc3cccc(C(F)(F)F)c3)cc2)CC1`, the inhibition of corepressor binding is 78.3% (active). With `CCOc1ccc(S(=O)(=O)n2ccnc2)c2ccccc12`, the inhibition of corepressor binding is 17.1%. For the molecule `Cc1ccc(Cn2cc(CN3CC(N4CCN(C)CC4)CS3(=O)=O)nn2)cc1` (stereo not drawn), the inhibition of corepressor binding is 9.78%. In the case of `CCN(CC)C(=O)C1=C(C)N(Cc2ccc(C(C)(C)C)cc2)C(=O)C(CC(=O)NCc2cccc3ccccc23)C1` (stereo not drawn), the inhibition of corepressor binding is 20.9%.
